Bioassay records deposited in PubChem by several laboratories.
The list is not random: actives were taken first. Their share in the collection is about 2.7%.
NadD block = NadD (S. aureus) enzyme inhibition; inhibition, % at 20 µM; purified NadD enzyme, colorimetric absorbance read-out; actives 0.78% (n = 360,000); AID 602399; in the data active = inhibition above about 26%
MsrA act = bovine methionine sulfoxide reductase A activation; purified bovine MsrA, absorbance read-out; activation, % at 10.6 µM; actives 0.3% (n = 360,000); AID 602163; in the data active = activation above about 7.5%;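 also: 0% = vehicle and 100% = reference activator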
MsrA inh = inhibits bovine methionine sulfoxide reductase A | purified bovine MsrA, absorbance read-out | inhibition, % at 15.5 µM | actives 0.75% (n = 360,000) | AID 651718; in the data active = inhibition above about 4.5%;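 also: 0% = vehicle wells with enzyme and 100% = reference inhibitor wells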
rCAG binder = binds r(CAG) RNA repeats; r(CAG) RNA repeat, TO-PRO-1 dye displacement fluorescence; inhibition, % at 3 µM; actives 1.3% (n = 370,000);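 active = inhibition above the plate cutoff, the mean of all test compounds on that plate plus 3 SD, cut at about 35% in these data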;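 also: 0% = DMSO alone and 100% = 100 µM mitoxantrone as full dye displacement; higher means more dye released from RNA so lower well fluorescence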
rCAG binder conf = r(CAG) RNA repeat binding, confirmation; shares compounds with rCAG binder; TO-PRO-1 dye displacement fluorescence; inhibition, % at 3 µM; actives 70% (n = 4,300); AID 652065;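 active = inhibition above a per-plate cutoff, the mean inhibition of sample wells plus 3 SD, cut at about 35% in these data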;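 also: loss of TO-PRO-1 fluorescence as compound displaces dye from 1x1 AA loop RNA; 0% = DMSO only wells and 100% = 100 µM mitoxantrone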
DNA CAG counter = disrupts DNA CAG TO-PRO-1 complex, flagging rCAG hits; shares compounds with rCAG binder; actives 94% (n = 4,300); AID 652068; d(CAG) DNA oligo TO-PRO-1 dye displacement, fluorescence; inhibition, % at 3 µM;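 active = inhibition above its plate's cutoff, the mean test-well inhibition plus 3 SD, cut at about 4.8% in these data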;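 also: 0% = DNA dye mix with DMSO and 100% = 100 µM mitoxantrone; hits displace the dye from DNA and so lower well fluorescence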
Numbers without * were called inactive; ! = not confirmed by another sample.

What do the screens show for `CC1(C(=O)NS(=O)(=O)c2ccc(Cl)s2)CCN1C(=O)CCc1ccccc1` (stereo unspecified)?
NadD block: 1; MsrA act: -1; MsrA inh: -1; rCAG binder: 11

Results for CCOc1cc(/C=C2\SC(=N)N(c3nccs3)C2=O)ccc1OCCN1CCOCC1 ?
NadD block: -1; MsrA act: -8; MsrA inh: 2; rCAG binder: 38*; rCAG binder conf: 37*; DNA CAG counter: 11*

What do the screens show for `O=c1[nH]nc(-c2ccc(F)cc2)cc1Cc1cccs1`?
NadD block: -7; MsrA act: -3; MsrA inh: 2; rCAG binder: 6

How did CCOc1ccc(NC(=NCc2ccc3c(c2)OCO3)SC2CC(=O)N(c3ccc(C(=O)O)cc3)C2=O)cc1 (stereo unspecified) do in these assays?
NadD block: 20; MsrA act: -5; MsrA inh: 0; rCAG binder: 78*; rCAG binder conf: 85*; DNA CAG counter: 54*

What do the screens show for `OC(c1ccc(F)cc1)c1nc(-c2ccoc2)cs1` (stereo unspecified)?
NadD block: -1; MsrA act: -2; MsrA inh: -2; rCAG binder: 8

What do the screens show for `COc1cc(NS(=O)(=O)c2ccc(Nc3nc(-c4cccc([N+](=O)[O-])c4)cs3)cc2)nc(OC)n1`?
NadD block: 28; MsrA act: -3; MsrA inh: 1; rCAG binder: 95*; rCAG binder conf: 90*; DNA CAG counter: 64*

Results for COc1ccc(CCNC(=O)CN2C(=O)NC3(CCOc4ccccc43)C2=O)cc1 (stereo unspecified) ?
NadD block: -4; MsrA act: -3; MsrA inh: 0; rCAG binder: -2

What do the screens show for `Cc1ccc2nc(-c3ccc(F)cc3)c(Cc3cccc(Cl)c3)n2c1`?
NadD block: 4; MsrA act: -2; MsrA inh: 0; rCAG binder: 14

How did CCC(C)NC(=O)CNC(=O)c1nn(-c2ccc(OC)cc2OC)c(=O)c2ccccc12 (stereo unspecified) do in these assays?
NadD block: 4; MsrA act: -2; MsrA inh: 0; rCAG binder: -4

What do the screens show for `COc1cccc(NC(=O)CCCn2nc(C)c3c(C)n(-c4ccccc4)nc3c2=O)c1`?
NadD block: -2; MsrA act: -2; MsrA inh: 1; rCAG binder: -2

What do the screens show for `COc1cc(NC(=O)C2CCN(S(=O)(=O)c3ccc4[nH]c(=O)oc4c3)CC2)cc(OC)c1`?
NadD block: 4; MsrA act: -1; MsrA inh: 1; rCAG binder: 36*; rCAG binder conf: 23; DNA CAG counter: 9.2*

What do the screens show for `Cc1ccc(F)cc1NC(=O)c1ccc(NS(=O)(=O)c2ccc(Br)s2)cc1`?
NadD block: -2; MsrA act: -5; MsrA inh: 1; rCAG binder: 41*; rCAG binder conf: 38*; DNA CAG counter: 11*

How did CC(C)(C)c1ccc(CC(=O)N2CCC2(C)C(=O)NS(=O)(=O)Cc2ccccc2)cc1 (stereo unspecified) do in these assays?
NadD block: 0; MsrA act: -1; MsrA inh: 0; rCAG binder: 41*; rCAG binder conf: 36*; DNA CAG counter: 9.3*

How did O=C(O)c1ccc(-n2nc(C(F)(F)F)cc2-c2cccs2)cc1 do in these assays?
NadD block: -5; MsrA act: -6; MsrA inh: 0; rCAG binder: 8

What do the screens show for `CCOc1ccc(-n2c(SCC(=O)Nc3ccc(S(=O)(=O)Nc4cc(C)nc(C)n4)cc3)nnc2-c2ccc(OC)cc2)cc1`?
rCAG binder: 41*; rCAG binder conf: 44*; DNA CAG counter: 15*

What do the screens show for `CC1=CCC[C@@H]2[C@@](C)(CC/C(C)=C/C(=O)O)[C@H](C)CC[C@@]12C`?
NadD block: 15; MsrA act: -1; MsrA inh: 1; rCAG binder: 45*; rCAG binder conf: 43*; DNA CAG counter: 8.6*

What do the screens show for `Cc1ccccc1N1CCN(C2=NC(=O)/C(=C\c3cccs3)S2)CC1`?
NadD block: 10; MsrA act: 4; MsrA inh: 4; rCAG binder: -3

Results for C/C(CC(=O)Nc1ccc(Cl)c(C(F)(F)F)c1)=N\NC(=O)c1ccccc1O ?
NadD block: 0; MsrA act: -6; MsrA inh: 1; rCAG binder: 53*; rCAG binder conf: 9; DNA CAG counter: 4

What do the screens show for `C/C(C/C(C)=C1/SC(=S)NC1=O)=C1\SC(=S)NC1=O`?
NadD block: 14; MsrA act: -6; MsrA inh: 1; rCAG binder: 66*; rCAG binder conf: 50*; DNA CAG counter: 16*

Results for O=C(CSc1n[nH]c(-c2cccnc2)n1)OC1CCCCC1 ?
NadD block: 2; MsrA act: -4; MsrA inh: 2; rCAG binder: -5

What do the screens show for `CC(c1ccccc1)N1C(=O)c2ccc(C(=O)Nc3ccc(Br)cc3C(=O)O)cc2C1=O` (stereo unspecified)?
NadD block: 14; MsrA act: -5; MsrA inh: 1; rCAG binder: 52*; rCAG binder conf: 81*; DNA CAG counter: 77*

What do the screens show for `CC1(C)CC(=O)C=C(Nc2ccccc2NC(=O)c2cccc(F)c2F)C1`?
rCAG binder: -1

How did O=C(Nc1cccc(S(=O)(=O)Nc2ccc(Cl)cc2)c1)c1cc2c(s1)CCCC2 do in these assays?
NadD block: 21; MsrA act: -5; MsrA inh: -1; rCAG binder: 43*; rCAG binder conf: 29; DNA CAG counter: 17*

Results for CN(C(=O)c1nn(C)c2c1CSc1ccccc1-2)c1ccc(F)cc1 ?
NadD block: -5; MsrA act: -6; MsrA inh: 0; rCAG binder: -1

How did O=C(c1c(F)cccc1F)N1CCC(n2nnc3cc(C(F)(F)F)ccc32)CC1 do in these assays?
NadD block: 0; MsrA act: -3; MsrA inh: -1; rCAG binder: -1

Results for COc1ccc(C(=O)COC(=O)/C=C/c2ccccc2)cc1 ?
NadD block: 0; MsrA act: -1; MsrA inh: 0; rCAG binder: -3

How did CCN1CCN(Cc2ccc(NC(=O)c3cc(NC(=O)C4=NN(c5ccccc5)C(=O)C4)cc(OC)c3)cc2C(F)(F)F)CC1 do in these assays?
NadD block: 33*; MsrA act: -1; MsrA inh: 0; rCAG binder: 38*!; rCAG binder conf: 33; DNA CAG counter: 20*

Results for CC(C)c1ccc(/C=c2\sc3n(c2=O)C(N)=C(C#N)C(c2ccc(C(C)C)cc2)C=3C(N)=O)cc1 (stereo unspecified) ?
NadD block: 25; MsrA act: -8; MsrA inh: 0; rCAG binder: 8

What do the screens show for `O=C1C=C(c2ccc(F)cc2OCc2ccccc2)C[C@@H](c2ccc(F)cc2)C1`?
NadD block: 3; MsrA act: 0; MsrA inh: 0; rCAG binder: 0
